# The list shows a part of the results. The true hit rate is not given.
# B1: FS-1077 (peptide)
# chain: CARWKRYRRWAGNASASA
# B2: FS-2471 (peptide)
# chain: CARWKRQNFHAGNASASA
# B3: FS-2845 (peptide)
# chain: CARWKRTQSQAGNASASA
# B4: FS-2844 (peptide)
# chain: CARWGRYEGGAGNASASA
# B5: FS-142 (peptide)
# chain: CARWKRYQRSAGNASASA
# B6: FS-2623 (peptide)
# chain: CARWKRTQRHAGNASASA
# B7: HC832 (peptide)
# chain: CALVVLATATAGNASASA
# B8: HC1673 (peptide)
# chain: CAREECSQHLAGNASASA
# B9: FS-1502 (peptide)
# chain: CAWARRHKREAGNASASA
# B10: FS-179 (peptide)
# chain: CANDIREKREAGNASASA
# B11: FS-905 (peptide)
# chain: CAEERREKREAGNASASA
# B12: FS-694 (peptide)
# chain: CANKARLKKIAGNASASA
# Molecular target: furin, P09958
# Experiment: furin cleavage Z-score vs untreated control; higher = more cleavage, active = 3.5 or more, inactive = 1 or less, 8 variable residues between constant flanks
# Summary of the method: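 Read counts from sequencing released DNA gave abundance for each bead-bound 8-mer peptide–cDNA fusion cut by purified furin over 7.5, 15 or 30 min. The cleavage Z-score compares log counts with furin-free reactions after lowess adjustment and median absolute deviation scaling.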
# 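Note: purified furin at 1:10 enzyme:substrate in 50 mM HEPES pH 7.5.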
# Sequence of furin, P09958 (P09958 whole entry): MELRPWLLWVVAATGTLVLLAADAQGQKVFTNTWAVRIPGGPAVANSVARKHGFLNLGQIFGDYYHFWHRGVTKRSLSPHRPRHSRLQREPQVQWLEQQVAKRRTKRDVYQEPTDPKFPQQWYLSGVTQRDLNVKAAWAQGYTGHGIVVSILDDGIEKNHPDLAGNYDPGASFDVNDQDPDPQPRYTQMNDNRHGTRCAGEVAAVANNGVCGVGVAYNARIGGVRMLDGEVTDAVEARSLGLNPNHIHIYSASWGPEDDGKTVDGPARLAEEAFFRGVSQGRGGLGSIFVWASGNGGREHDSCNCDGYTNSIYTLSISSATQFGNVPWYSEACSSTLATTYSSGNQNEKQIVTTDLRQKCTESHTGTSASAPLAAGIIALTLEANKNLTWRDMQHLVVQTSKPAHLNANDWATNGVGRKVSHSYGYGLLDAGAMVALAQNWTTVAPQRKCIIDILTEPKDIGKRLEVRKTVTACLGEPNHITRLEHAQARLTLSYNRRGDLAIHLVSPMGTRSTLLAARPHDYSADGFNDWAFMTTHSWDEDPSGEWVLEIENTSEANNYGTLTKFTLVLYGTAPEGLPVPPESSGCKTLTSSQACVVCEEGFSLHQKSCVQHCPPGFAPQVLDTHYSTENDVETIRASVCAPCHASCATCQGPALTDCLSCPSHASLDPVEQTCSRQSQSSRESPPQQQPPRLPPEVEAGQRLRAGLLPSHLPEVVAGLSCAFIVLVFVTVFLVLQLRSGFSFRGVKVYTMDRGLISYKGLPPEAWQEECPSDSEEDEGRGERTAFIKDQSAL
Sequence,furin cleavage Z-score (7.5 min),furin cleavage Z-score (15 min),furin cleavage Z-score (30 min)
B1,10.1 (active),12.1 (active),10.9 (active)
B2,1.47,0.449 (inactive),3.01
B3,-0.543 (inactive),1.6,1.76
B4,-0.438 (inactive),-2.78 (inactive),-1.36 (inactive)
B5,9.87 (active),10.7 (active),9.68 (active)
B6,8.7 (active),11.5 (active),8.86 (active)
B7,1.79,1.59,0.476 (inactive)
B8,1.67,1.9,0.967 (inactive)
B9,10.7 (active),9.83 (active),7.82 (active)
B10,3.92 (active),4.37 (active),4.65 (active)
B11,4.27 (active),4.96 (active),6.98 (active)
B12,-0.0765 (inactive),-1.98 (inactive),-2.55 (inactive)

# From the supplement of paper PMC3545927
